D3 ag = qHTS of D3 Dopamine Receptor Agonist: qHTS; max activation, %; 410,000 compounds, 0.58% hits; D3R DiscoveRx beta-arrestin cells, luminescence, 90 min; AID 652048, 2013; D(3) dopamine receptor (Homo sapiens), P35462; in the data active means max activation above about 30%; further: 0% is about no effect
Target sequence (P35462 whole entry, looked up): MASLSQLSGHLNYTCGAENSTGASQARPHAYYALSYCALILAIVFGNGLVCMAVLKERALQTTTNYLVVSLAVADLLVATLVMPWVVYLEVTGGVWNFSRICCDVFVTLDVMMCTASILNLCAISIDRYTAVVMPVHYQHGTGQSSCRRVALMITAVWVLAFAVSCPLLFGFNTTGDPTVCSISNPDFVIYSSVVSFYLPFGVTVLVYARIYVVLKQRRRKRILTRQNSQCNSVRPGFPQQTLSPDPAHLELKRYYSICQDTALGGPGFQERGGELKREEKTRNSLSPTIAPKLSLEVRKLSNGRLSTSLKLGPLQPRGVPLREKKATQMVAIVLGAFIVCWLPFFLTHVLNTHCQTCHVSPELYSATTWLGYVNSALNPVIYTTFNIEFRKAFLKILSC
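Agonist-mode cell screen: cells plated at 1500/well and incubated overnight at 37 °C, then exposed to library compounds for 90 min at 37 °C. Detection reagent was added for 30–60 min at room temperature, and luminescence was read.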
ATXN2 expr inh = Primary qHTS for Inhibitors of ATXN expression. HEK-293 ATXN2-luciferase reporter, luminescence, 24 h. Potency, µM (series often up to 57 µM), for inactives: top-dose activity change, negative = inhibition, hits mostly inhibitors. 360,000 compounds, 0.72% hits. AID 1745845, 2022; further: potency means the concentration at half of the fitted maximal effect; on the % scale 0 is the no-effect control and ±100 the full control effect; nearly all actives have a fitted effect of over 55% in size
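qHTS (up to 57 uM final) was run with 24 h compound exposure of reporter cells at 37 °C. Each well was multiplexed: SteadyGlo luminescence measured ATXN2-luciferase expression after a fluorogenic Gly-Phe-AFC viability readout (25 uM final).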
TGFb inhibitor = qHTS for Inhibitors of TGF-b; HepG2 CAGA-GFP TGF-b/SMAD3 reporter, GFP fluorescence, 18 h; TGF-beta stimulated, 500 pg/mL final; Potency, µM (series often up to 46.1 µM), inactives show top-dose activity, negative = inhibition, most hits filed as inhibitors; 410,000 compounds, 1.2% hits; AID 588855, 2011; further: potency means the concentration at half of the fitted maximal effect; on the % scale 0 is the no-effect control and ±100 the full control effect; nearly all actives have a fitted effect of over 65% in size
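HEPG2 CAGA-GFP cells (1000/well, DMEM with 1% FBS) were pre-incubated 2 h at 37 degrees C, given compound by pin tool, then stimulated with TGF-beta at 500 pg/mL final for 18 h before per-cell GFP fluorescence imaging.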
HepG2 tox = qHTS for Inhibitors of TGF-b: Cytotox Counterscreen; HepG2 CAGA-GFP viability, ATP luminescence, 18 h; Potency, µM (top dose mostly 46.1 µM), inactives show at the highest dose activity change, negative = cytotoxicity, usual class: cytotoxic; 410,000 compounds, 0.76% hits; AID 588856, 2011; further: potency means the concentration at half of the fitted maximal effect
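CellTiter-Glo luminescence gave cytotoxicity after 18 hours at 37 degrees C. The cells were HepG2 CAGA-GFP in 1% FBS DMEM, stimulated with 500 pg/mL TGF-beta after compound addition. %Activity was normalised to no-cell wells (complete cell-killing) and DMSO (no toxicity), and curves were fitted and classified.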
D3 antag = qHTS of D3 Dopamine Receptor Antagonist: qHTS; D3R cells, DiscoveRx beta-arrestin luminescence, antagonist mode; hits give low values; AID 652054, 2013; 360,000 compounds, 2.5% hits; max response, negative = inhibition, %; D(3) dopamine receptor (Homo sapiens), P35462; in the data active means max response below about -50%; inconclusive means no clear call, values can overlap the other calls; further: on the % scale 0 is the no-effect control and ±100 the full control effect
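Cells plated overnight at 1500 cells/well, then exposed to library compounds with dopamine controls for 90 minutes at 37 degrees C. DiscoveRx reagent added for 30–60 minutes at room temperature; luminescence read, quantitative HTS format.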
ATXN viability = Viability Counterscreen for Primary qHTS for Inhibitors of ATXN expression. S2 cells (HEK-293 line with an ATXN2-luciferase reporter) viability, CellTiter-Fluor protease fluorescence, 24 h. Potency, µM (doses to about 56.7 µM), usual class: cytotoxic. 400,000 compounds, 0.49% hits. AID 651635, 2014; further: potency means the concentration at half of the fitted maximal effect; nearly all actives have a fitted effect of over 40% in size
* hit, by the source's call; i = inactive; u = inconclusive; x = no result given; ! = not active in a repeat; [ ] = another dose, or the depositor's remark. Hits are enriched below; roughly 4.8% of the tested compounds scored in any of these assays. Unless noted, the call rests on the fitted dose curve; in most records, active means well fitted curve in the direction sought with a large enough effect; inconclusive means small, poorly fitted or top-dose-only effect, or another doubt; inactive means no such curve, though single readings can be large; an effect the other way counts as inactive or inconclusive.

SMILES	D3 ag	ATXN2 expr inh	TGFb inhibitor	HepG2 tox	D3 antag	ATXN viability
CC(C)Cn1c(N)c(C(=O)COC(=O)c2cc(C(F)(F)F)nc3ccccc23)c(=O)n(C)c1=O	33.9*	6.2%	3.4%	0.7%	94.7	i
COc1ccc(OC)c(-c2oc3ccccc3c(=O)c2O)c1	0.2	2.5%	u	-6.1%	-19.1	i
COc1ccc(/C=C\C(=O)CC(O)(c2ccccc2)C(F)(F)F)cc1 (configuration not stated)	-11.7	-20.5%	u	-100.1%	-69.9*	i
CC1CCN(CCCNC(=O)c2ccc3c(=O)n(Cc4ccc(Cl)cc4)c(=S)[nH]c3c2)CC1	-10.7	-27.2%	2.3%	-31.8%	-9.5	u
CC1CCN(CC(C)OC(=O)c2ccc3c(c2)OCCO3)CC1 (configuration not stated)	-13.9	11.8%	-0.3%	-7.9%	-75.3*	i
COCC(=O)Nc1cc(C(=O)NC2Cc3ccccc3C2)cc2nc(-c3cccnc3)n(C)c12	x	x	x	x	x	i
Cc1ccc(Cc2cnc(N3C(=N)SC(c4ccccc4)C3=O)s2)cc1 (configuration not stated)	1.8	-22.8%	u	-21.1%	-10.6	i
COc1ccc(N(CC(=O)N2CCc3ccccc3C2)S(=O)(=O)c2ccc(C)cc2)cc1Cl	-2.7	7.6%	1.9%	-1.9%	x	i
CCOc1cc2c(c3c1C(c1ccccc1)N(S(=O)(=O)c1ccc(C)cc1)C3)C(=O)C=CC2=O (configuration not stated)	-17.5	u	u	8.91µM*	-114.6*	6.31µM*
CCc1nnc(N/N=C/c2c(Cl)cccc2Cl)n1N	-6.3	-12.2%	u	-100.3%	u	i
CC(=O)c1ccc(Nc2nc(C(N)Cc3ccc(Cl)cc3)cs2)cc1 (configuration not stated)	-9.0	u	u	-79.9%	-20.8	u
Cc1ccc(C)c(OCC(O)CN2CCC(CN3C(=O)c4cccc5cccc(c45)C3=O)CC2)c1 (configuration not stated)	-8.8	28.2µM*	u	-26.4%	u	x
CCOC(=O)N1CCN(S(=O)(=O)c2ccc(C(=O)N(CCCN(C)C)c3nc4ccc(Cl)cc4s3)cc2)CC1	-4.0	u	u	11.2µM*	-8.4	u
CCCCCCCNC(=O)C1(CC2CC(c3ccc(Cl)cc3)=NO2)CCNCC1 (configuration not stated)	-4.9	28.2µM*	u	17.8µM*	2.6	x
S=C(NCCc1ccccc1)NCc1cccc(Cl)c1	-1.0	1.1%	12.6µM*	-44.2%	-2.2	i
O=C1[C@H](Cc2ccccc2)NCC=CC[C@H](c2ccc(Cl)cc2)N1Cc1ccccc1	-15.3	u	17.8µM*	-39.3%	-21.2	u
CCN1CCC(N(Cc2ccc(F)cc2)C(=O)Nc2ccc(C)c(F)c2)CC1	-15.3	x	x	-48.4%	x	x
COc1ccc(Br)cc1C(=O)NC(=S)Nc1ccc(CN2CCOCC2)cc1	3.9	25.1µM*	-7.6%	-17.1%	54.6	i
COc1cccc(N2CC(C)Cn3c2nc2c3c(=O)n(CCN3CCOCC3)c(=O)n2C)c1 (configuration not stated)	-5.1	-3.8%	-3.2%	-13.9%	-64.0*	i
O=C1C(c2cccc(Br)c2)N(CCc2ccccc2)C(=O)CN1C1CCCCC1 (configuration not stated)	5.4	x	-8.8%	-3.6%	x	x
COc1ccc(CC(=O)NCCc2sc(-c3ccc(Cl)cc3)nc2C)cc1OC	3.8	-15.6%	7.94µM*	-20.8%	x	u
COc1cc(NC(=O)C2=CC(c3ccc(F)cc3)=NS(=O)(=O)N2C)cc(OC)c1OC	-2.6	6.2%	-0.4%	3.2%	x	i
COc1ccc(-c2cc(-c3ccccc3)no2)cc1	34.6*	29.3%	0.4%	-34.5%	19.7	i
COc1ccc(OC)c(/C=C/c2sc3ccccc3[n+]2C)c1	x	x	-2.1%	2.4%	x	x
CCCCN(CC)C(=O)CCNS(=O)(=O)c1ccc2c(c1)c(=O)n(C)c(=O)n2C	-0.4	-6.7%	-21.1%	-7.1%	x	i
SMILES	D3 ag	ATXN2 expr inh	TGFb inhibitor	HepG2 tox	D3 antag	ATXN viability
CCN1CCC(N(Cc2cccc(OC)c2)C(=O)Nc2cccc(C(F)(F)F)c2)CC1	5.5	-38.5%	u	7.08µM*	x	u
COc1cc([N+](=O)[O-])cc(/C=N/N(CCC#N)C(C)=O)c1O	-12.0	0.0%	-9.5%	-1.4%	-58.8*	u
CC1(Cc2ccc(OC(F)(F)F)cc2)C(=O)Nc2ccc(OC(F)(F)F)cc21 (configuration not stated)	11.1	u	u	17.8µM*	0.0	u
CSc1ccc(/C=C2\C=Cc3cc([N+](=O)[O-])ccc32)cc1	x	x	2.6%	-2.9%	x	x
O=c1cc(-c2ccccc2)nc(SCc2ccccc2)[nH]1	8.7	-11.0%	14.5%	-7.6%	-54.8*	i
Cc1[nH]c2ccccc2c1CCNCc1ccc(C=CC(=O)NO)cc1	x	119.6%	x	x	x	x
O=C(C1CCN(Cc2ccc(F)cc2)CC1)N1CCN(C/C=C/c2ccccc2)CC1	-15.1	u	-13.8%	-19.8%	-77.2*	i
Cc1nc2c(OCc3ccc(F)cc3)cccn2c1N(C)C(=O)CCC1CCCC1	-2.0	u	-3.2%	-10.7%	u	u
O=C(/C=C/c1ccco1)NC(=S)NNC(=O)c1ccco1	15.4	u	-7.4%	-2.7%	-84.3*	u
O=C1CC(c2ccccc2)CC2=C1CN(C1CCCCC1)CN2 (configuration not stated)	-3.4	0.4%	-1.0%	-17.3%	-78.7*	i
Cc1cccc(NC(=O)[C@H](NC(=O)[C@@H]2Cc3ccccc3CN2)c2ccccc2)c1	-19.7	x	-21.7%	-20.7%	-88.9*	i
Cc1cn([C@H]2C[C@H](O)[C@@H](CNC/C=C/c3ccccc3[N+](=O)[O-])O2)c(=O)[nH]c1=O	73.6*	-5.6%	-9.6%	-13.5%	-23.4	i
COc1cccc(NC(=O)[C@H](NC(=O)[C@@H]2Cc3ccccc3CN2)c2ccccc2)c1	-18.1	10.7%	6.8%	-27.6%	-92.1*	i
O=C(C1CCN(S(=O)(=O)Cc2ccccc2)CC1)N1CCN(c2ccccc2)CC1	3.0	-0.8%	22.8%	-1.2%	x	i
Cc1ccccc1OCC(=O)Nc1cc(C)c(O)c(-c2nc3ccccc3o2)c1	x	x	18.9%	-14.9%	x	x
Nc1ccc(C(=O)N/N=C/c2cn(Cc3ccccc3F)c3ccccc23)cc1	1.1	-25.8%	0.0%	-16.0%	-4.8	i
Cc1ccc(-n2c(C)cc(/C=N/NC(N)=S)c2C)cc1	-1.0	26.2%	0.0%	5.3%	u	i
O=C(/C=C/c1ccccc1)NC(=S)Nc1ccc(CN2CCOCC2)cc1	-16.8	-27.1%[11.3 µM]	-24.1%	-0.2%	-56.8*	i

High-throughput results deposited in PubChem BioAssay by National Center for Advancing Translational Sciences (NCATS).
